Most compounds without a hit are left out; they make up all but 19% or so of the library.
DT40 TDP1 CPT – qHTS for Inhibitors of human tyrosyl-DNA phosphodiesterase 1 (TDP1): qHTS in cells in presence of CPT; AID 686979, 2013; Potency, µM (doses to about 46.2 µM), hits mostly inhibitors; chicken DT40 Tdp1-/-;hTDP1 cells + 20 nM CPT, ATP luminescence, 48 h; 12% of 420,000 active; also: nearly all actives have a fitted effect of over 55% in size
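Cell growth measured by CellTiter-Glo luminescence after a minimum 48 h, 37 C compound exposure with 20 nM CPT in Tdp1-knockout DT40 cells stably expressing hTDP1, seeded 400/well; qHTS titration format.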
VP16 counter – VP16 counterscreen qHTS for inhibitors of ROR gamma transcriptional activity; Potency, µM (titrated, usually from 53.6 µM), usual class: inhibitors; AID 2546, 2010; Drosophila S2 Gal4-VP16 UAS-luciferase, luminescence, 20 h; 3.5% of 310,000 active;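 also: Gal4-VP16 expression switched on by copper sulfate through the metallothionein promoter; nearly all actives have a fitted effect of over 50% in size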
RORg inh – qHTS for inhibitors of ROR gamma transcriptional activity; AID 2551, 2010; Potency, µM (top dose mostly 53.6 µM), usual class: inhibitors; 5.4% of 310,000 active; Nuclear receptor ROR-gamma (Mus musculus), P51450; Drosophila S2 Gal4-RORgamma UAS-luciferase reporter, 20 h; also: nearly all actives have a fitted effect of over 60% in size
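Luciferase reporter read in Schneider cells carrying Gal4-RORγ (mouse) and UAS-Photinus luciferase; cells given compound 1 h before 700 uM copper sulfate induction, then incubated 20 h at ambient temperature.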
TDP1 block – qHTS Assay for Inhibitors of Tyrosyl-DNA Phosphodiesterase (TDP1). AID 485290, 2010. Potency, µM (titrated, usually from 130 µM), usual class: inhibitors. Tyrosyl-DNA phosphodiesterase 1 (Homo sapiens), Q9NUW8. recombinant TDP1, AlphaScreen DNA substrate cleavage. 0.28% of 350,000 active; also: nearly all actives have a fitted effect of over 40% in size
Target sequence (Q9NUW8 whole entry, looked up): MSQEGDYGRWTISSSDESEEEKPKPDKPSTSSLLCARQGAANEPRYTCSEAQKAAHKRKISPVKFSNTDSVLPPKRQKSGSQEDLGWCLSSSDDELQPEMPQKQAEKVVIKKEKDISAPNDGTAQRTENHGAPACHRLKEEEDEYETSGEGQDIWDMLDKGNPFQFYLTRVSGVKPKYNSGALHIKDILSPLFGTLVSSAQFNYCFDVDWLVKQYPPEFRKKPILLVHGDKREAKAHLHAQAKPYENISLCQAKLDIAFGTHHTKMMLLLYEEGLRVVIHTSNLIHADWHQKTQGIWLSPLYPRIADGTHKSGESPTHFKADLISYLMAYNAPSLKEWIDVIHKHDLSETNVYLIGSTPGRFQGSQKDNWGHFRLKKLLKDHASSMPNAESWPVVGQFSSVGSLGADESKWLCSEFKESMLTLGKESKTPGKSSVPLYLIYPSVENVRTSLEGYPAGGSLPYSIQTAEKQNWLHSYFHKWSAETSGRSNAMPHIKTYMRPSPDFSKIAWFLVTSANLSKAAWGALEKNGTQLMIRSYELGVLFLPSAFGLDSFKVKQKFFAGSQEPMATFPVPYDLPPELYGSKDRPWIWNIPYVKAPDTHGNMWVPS
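E. coli-derived human Tdp1, 1 nM final. Cpd preinc 15 min RT; substrate 15 nM final, 5 min RT; AS bead mix 10 ug/ml final, 10 min RT. Signal loss = tyrosine-FITC cleavage. No-enzyme wells = max signal.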
DT40 TDP1 no CPT – qHTS for Inhibitors of human tyrosyl-DNA phosphodiesterase 1 (TDP1): qHTS in cells in absence of CPT; AID 686978, 2013; DT40 Tdp1-/- hTDP1 cells, no CPT, ATP luminescence, 48 h; Potency, µM (series often up to 46.2 µM), usual class: inhibitors; 15% of 420,000 active; also: nearly all actives have a fitted effect of over 55% in size
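DT40 Tdp1-/-;hTDP1 cells, no CPT (DMSO vehicle only), 400 cells/well; compounds pin-transferred; ≥48 hr, 37 °C; CellTiter-Glo 30 min RT dark, luminescence read.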
Numbers stand for hits; – = inactive; ? = inconclusive; · = not tested or not shown; [ ] = another dose, or the depositor's remark. Calls follow the shape of the dose curve; as a rule, active = well fitted curve in the direction sought with a large enough effect; inconclusive = small, poorly fitted or top-dose-only effect, or another doubt; inactive = no such curve, though single readings can be large; an effect the other way counts as inactive or inconclusive.

SMILES | DT40 TDP1 CPT | VP16 counter | RORg inh | TDP1 block | DT40 TDP1 no CPT
CC1CCCC(NC(=O)CCS(=O)(=O)c2ccc3c(c2)NC(=O)CS3)C1C (stereo not given) | ? | – | – | – | ?
CCCN1C(=O)C(O)(CC(=O)c2ccc(OC)c(OC)c2)c2ccccc21 (stereo not given) | ? | · | · | · | 16.4µM
OC1(c2ccc(Cl)cc2)CCN(Cc2nc(-c3cnccn3)no2)CC1 | – | – | – | – | ?
COc1cc(/C=C2/SC(=S)NC2=O)ccc1OS(=O)(=O)c1ccc(C)cc1 | ? | ? | ? | – | 15µM
COc1ccc(/C=C/C(=O)Nc2ccccc2C(F)(F)F)cc1 | ? | – | – | – | –
O=[N+]([O-])c1cccc(N=Cc2ccccc2)c1 | – | · | · | · | –
CC(C)(CNC(=S)NCCc1ccccc1)CNC(=S)NCCc1ccccc1 | 8.2µM | 8.9µM | ? | – | 29µM
COc1ccc(Nc2cc(C(=O)NCCCN(C)Cc3ccccc3)c3ccccc3n2)cc1OC | 23µM | · | · | – | 21µM
COc1ccc2cc(C3CC(c4cccs4)=NN3S(C)(=O)=O)c(Cl)nc2c1 (stereo not given) | 16µM | – | ? | – | ?
Cc1ccccc1-n1c(SCC(=O)NC2CCS(=O)(=O)C2)nc2ccccc2c1=O (stereo not given) | ? | · | · | –[0.505 µM] | ?
CCOC(=O)Cc1csc(NC(=O)c2csc3c2CCCC3)n1 | – | – | 13µM | – | –
CC(C)C(=O)Nc1nc2cc3c(cc2s1)OCO3 | 5.2µM | ? | – | – | 4.6µM
O=C(N/N=C\c1ccc(Cl)s1)c1ccc(Cn2cccn2)o1 | ? | – | 10µM | – | ?
COc1ccc(S(=O)(=O)N2CCCCCC2)cc1C(=O)NCc1cccs1 | – | · | · | – | –
CC1CCCN(C(=O)C2CCN(C(=O)Nc3ccccc3)CC2)C1 (stereo not given) | – | · | · | – | –
O=[N+]([O-])c1cc(S(=O)(=O)Oc2ccccc2)ccc1Cl | 0.581µM | · | · | · | 0.581µM
COc1ccc(-c2coc3cc(O)ccc3c2=O)c(OC)c1 | – | – | – | – | –
Cc1cc(C)nc(Sc2c(C)nn(-c3ccccc3)c2C)n1 | ? | – | – | – | 21µM
COc1ccccc1CNC(=O)C1CCN(Cc2cc3ccccc3n2Cc2cccc(C)c2)CC1 | 13µM | · | · | – | 18µM
CCOC(=O)Cc1csc(NC(=O)c2ccc(C)o2)n1 | – | – | – | – | –
Cc1c(C(=O)N2CCCCCC2)c(S(=O)(=O)Nc2ccccc2F)c(C)n1C | – | ? | ? | – | –
CCN(CC)c1cc(NCCO)c([N+](=O)[O-])c2nonc12 | – | – | – | – | –
COC(=O)CC(=O)CSc1nc2c(cc1C#N)CCC2 | 18.4µM | 17.8µM | ? | – | ?
Cc1noc(C)c1COc1ccc(C(=O)N2CCC(C(N)=O)CC2)cc1 | – | · | · | – | –
CCS(=O)(=O)n1nc(-c2ccco2)nc1NCc1ccc(C(C)C)cc1 | ? | · | · | – | 16µM
SMILES | DT40 TDP1 CPT | VP16 counter | RORg inh | TDP1 block | DT40 TDP1 no CPT
Cc1ccccc1C(=O)N1CCC(C(=O)Nc2cccc(S(=O)(=O)N3CCCCC3)c2)CC1 | ? | · | · | – | ?
O=C(Nc1ccc2oc(-c3cc(Br)ccc3Cl)nc2c1)c1ccc2ccccc2c1 | 16.4µM | · | · | · | 11.6µM
CCCNC(=O)N1[C@H](c2cccs2)[C@@H](C)C(=O)[C@@H](C)[C@@H]1c1cccs1 | – | · | · | – | ?
Cc1cccc(NC(=S)N(CCN(C)C)Cc2cccs2)c1 | – | –[10 µM] | 11µM | – | –
Cc1noc(C)c1C(=O)N1CCC2(CCCN(c3ccccn3)C2)CC1 | – | – | – | · | ?
O=C(NCc1nnc(SCc2ccccc2)n1-c1ccccc1)C12CC3CC(CC(C3)C1)C2 | 15µM | – | – | – | 18µM
O=C1NC[C@H](CCCCN2C[C@@H](Cc3ccccc3)N(Cc3ccccc3)C(=O)C2=O)N(CCC2CCCCC2)C1=O | – | · | · | · | ?
CCC(CO)Oc1cc(NC(=O)c2cccc(C)c2)c2ncn(C(C)C)c2c1 (stereo not given) | ? | · | · | – | ?
COc1ccc(N2CCN(C(CNS(=O)(=O)c3ccc(OC)c(C)c3)c3ccco3)CC2)cc1 (stereo not given) | ? | · | · | – | 23µM
CCOC(=O)c1c(NC(=O)c2cc3n(n2)C(C(F)(F)F)CC(c2ccccc2)N3)sc(C)c1C (stereo not given) | ? | – | – | – | 15µM
O=C(O)CSCC(=O)N1CCN(c2ncnc3scc(-c4ccccc4)c23)CC1 | – | – | – | · | –
O=C(O)c1cccc(NC(=O)C2C3C=CC(C3)C2C(=O)OCC(F)(F)C(F)F)c1 (stereo not given) | – | – | – | – | –
O=C(Nc1ccc2oc(-c3cccnc3)nc2c1)c1ccc([N+](=O)[O-])o1 | 6.51µM | – | – | – | 8.2µM
CCOc1ccc2c(c1)OC1(CCC(C)C1)CC2=O (stereo not given) | – | · | · | · | –
COc1ccc(O)c(C(=O)c2cnc3nc4ccccc4n3c2)c1 | 15µM | – | ? | – | 21µM
Cn1nc(C2CC2)cc1NC(=O)C1(C)CCN1C(=O)CC(c1ccccc1)c1ccccc1 (stereo not given) | 23.1µM | · | · | · | 13µM
COc1ccc(OC)c(NC(=O)COCc2cc(-c3ccc(F)cc3)on2)c1 | 18µM | · | · | – | ?
O=C(NN=C1CCCCCC1)c1cc(-c2ccccc2)nc2ccccc12 | 16.4µM | – | ? | – | 14.6µM
CC(C)(C)c1ccc(C(=O)NCCC(=O)NC2=NCCS2)cc1 | – | · | · | – | –
CCOC(=O)C1CCN(C(=O)c2ccc(-n3ccc4ccccc43)s2)CC1 | ? | · | · | – | 21µM
O=C(N/N=C/c1cccn1-c1ccc([N+](=O)[O-])cc1)c1cccnc1 | 13µM | 10µM | ? | – | 26µM
CC1(C)Cc2c(c(N3CCOCC3)nc3sc4c(NCCN5CCOCC5)nnnc4c23)CS1 | ? | – | – | – | 12µM
CC(C)CNC(=O)C(=O)NCCCN1CCOCC1 | ? | – | – | – | –
CCOC(=O)c1ccc(Nc2c(-c3ccc(O)cc3)nc3nc[nH]n23)cc1 | ? | · | · | – | ?
O=C1CC(Sc2nnnn2-c2ccccc2)C(=O)N1c1cccc(Cl)c1 (stereo not given) | 1.3µM | 3.16µM | 3.55µM | – | 3.66µM

Screening data as filed in PubChem BioAssay.
